This is a sample that favours compounds with a hit; in the whole collection about 0.71% have one here.
PI4K2A inh = inhibitors of human PI4K2A; activity change, negative = inhibition, % at 76.9 µM; Q9BTU6; AID 1346378; 420,000 compounds, 0.13% hits; purified PI4K2A, ADP-Glo luminescence, 1 h; hits give low values; in the data active = activity change below about -50%; inconclusive = mostly about -30% to -49%;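 also: -100% = wells without enzyme as full effect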
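ADP-Glo luminescence measured ADP generated by PI4K2A enzyme (4 ug/mL before mixing) with 1.2 mM PI substrate (pre-mix) and 300 microM ATP (pre-mix). Tris pH7.5 buffer with MgCl2, Triton X-100; 1 h reaction at ambient temperature.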
USP2a inh = inhibitors of human ubiquitin-specific protease USP2a; Potency, µM (doses to about 38.3 µM), inactives show at the top dose activity change, negative = inhibition, hits mostly inhibitors; USP2 core, Ub-CHOP2 coupled fluorogenic reporter, 485/531; 330,000 compounds, 0.01% hits; AID 463254;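 also: potency is read from the fitted curve at half-maximal effect; plate controls were DMSO wells for no effect and full inhibition by NEM control for full effect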
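Cell-free coupled assay: 10nM USP2 core preincubated 30min RT with compound in Tris-HCl pH 8.0/CaCl2/CHAPS buffer, then 25nM Ub-CHOP2 and 25nM reporter substrate; fluorescence (Ex 485/Em 531) read after 60min RT, normalized to NEM inhibition, concentration-response curves fitted.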
Eya2 inh = inhibitors of human Eya2 phosphatase activity; recombinant Eya2, OMFP fluorescence dephosphorylation (OMFP is methylfluorescein phosphate); 330,000 compounds, 0.006% hits; Potency, µM (titrated, usually from 76.9 µM), for the others: at the highest dose activity, negative = inhibition, hits mostly inhibitors; O00167; also: potency is read from the fitted curve at half-maximal effect
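Eya2 protein (added as 0.2 uM solution) was preincubated with compound for 10 min at ambient temperature in 50 mM HEPES pH 7.5, 50 mM NaCl, 5 uM MgCl2, 0.05% BSA, 1 mM DTT. OMFP (added at 50 uM) then reacted 10 min; fluorescence read at 485/525 nm.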
FBPA coupling cs = counter-screen for Giardia aldolase inhibitors: coupling enzyme system | coupling enzyme system counterscreen, AmpLite Red fluorescence | activity change, negative = inhibition, % at 58.2 µM, hits read low | 290,000 compounds, 0.67% hits | AID 2472; in the data active = activity change below about -30%
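Fluorescence at 525 nm excitation and 598 nm emission measured inhibition of the coupled detection system without aldolase. Compounds (at 57.5 uM final) were preincubated 10 min at room temperature with coupling enzyme reagent before a 20 min substrate/AmpLite Red step.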
USP1-UAF1 inh = blocks the human USP1/UAF1 deubiquitinase complex. AID 743255. O94782. 390,000 compounds, 0.23% hits. recombinant USP1/UAF1, Ub-Rhodamine cleavage fluorescence. Potency, µM (doses to about 57.1 µM), for inactives: at the highest dose activity change, negative = inhibition, usual class: inhibitors; also: potency is read from the fitted curve at half-maximal effect; nearly all actives have a fitted effect of over 60% in size
Target sequence (O94782 whole entry, looked up): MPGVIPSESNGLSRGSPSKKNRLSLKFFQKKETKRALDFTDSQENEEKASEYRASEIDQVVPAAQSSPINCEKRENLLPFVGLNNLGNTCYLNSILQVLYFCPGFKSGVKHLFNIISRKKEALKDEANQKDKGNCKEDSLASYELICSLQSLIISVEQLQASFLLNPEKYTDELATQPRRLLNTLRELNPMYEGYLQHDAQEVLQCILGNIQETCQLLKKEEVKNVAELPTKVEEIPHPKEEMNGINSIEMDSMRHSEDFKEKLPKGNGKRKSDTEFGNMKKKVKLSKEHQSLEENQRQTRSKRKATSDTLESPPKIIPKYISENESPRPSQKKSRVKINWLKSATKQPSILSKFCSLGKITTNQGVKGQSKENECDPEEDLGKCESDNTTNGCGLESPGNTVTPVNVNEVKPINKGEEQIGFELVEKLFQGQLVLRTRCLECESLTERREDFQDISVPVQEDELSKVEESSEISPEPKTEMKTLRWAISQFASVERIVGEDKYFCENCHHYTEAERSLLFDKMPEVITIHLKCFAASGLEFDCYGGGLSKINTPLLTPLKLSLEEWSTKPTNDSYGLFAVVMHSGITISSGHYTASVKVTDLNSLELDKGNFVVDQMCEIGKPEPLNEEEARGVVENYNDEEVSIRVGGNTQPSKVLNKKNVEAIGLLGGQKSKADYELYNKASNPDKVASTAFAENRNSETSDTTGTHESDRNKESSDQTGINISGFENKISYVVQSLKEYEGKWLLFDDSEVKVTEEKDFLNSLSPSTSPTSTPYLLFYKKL
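USP1/UAF1 complex (1 nM) preincubated 15 min at room temperature with compound, then Ub-Rho substrate (150 nM final) added. Kinetic fluorescence at 480/540 nm over 6 reads at 60 s intervals; 50 mM HEPES pH 7.8, 0.5 mM EDTA, 0.1 mg/ml BSA, 1 mM TCEP, 0.01% Tween-20.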
GALK inh = inhibitors of human galactokinase | Potency, µM (series often up to 57.5 µM), for the others: at the highest dose activity change, negative = inhibition, usual class: inhibitors | AID 1868 | 270,000 compounds, 0.007% hits | Purified GALK, Kinase-Glo residual ATP luminescence; also: potency is read from the fitted curve at half-maximal effect
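Compounds were pin-transferred into ATP buffer (35 uM final), then GALK plus galactose (5 nM, 100 uM final) was added. After 1 h at room temperature, Kinase-Glo Plus was added and luminescence read after 10 min.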
Numbers without * were called inactive; ? = inconclusive; nt = no result shown; ! = repeats disagree; [ ] = another dose, or the depositor's remark. Unless noted, calls follow the shape of the dose curve; as a rule, active = well fitted curve in the direction sought with a large enough effect; inconclusive = small, poorly fitted or top-dose-only effect, or another doubt; inactive = no such curve, though single readings can be large; an effect the other way counts as inactive or inconclusive. Unless noted, % is scaled to controls: 0 for no effect and ±100 for the full control effect.

SMILES	PI4K2A inh	USP2a inh	Eya2 inh	FBPA coupling cs	USP1-UAF1 inh	GALK inh
CCOC(=O)[C@H](Cc1ccc(O)cc1)NC(=O)c1ccccc1	nt	nt	nt	1.6	nt	nt
Cc1ccc(/C=[N+](\[O-])c2ccc(N(C)C)cc2)c2nsnc12	-29.1	-0.7%	-10.0%	-41.3*	?	8.5%
CC(=O)Nc1ccc(S(=O)(=O)N2CCN=C2SCc2ccc(C)cc2)cc1	-3.1	-1.7%	7.6%	nt	-26.8%	-6.2%
O=C1C=C(O)c2ccccc2C1=O	nt	nt	nt	-26.5	nt	nt
O=C(c1cc(O)c(O)c(O)c1)c1ccc(O)c(O)c1O	-8.0	nt	nt	nt	nt	nt
Cc1ccc(C)c(N=Cc2cc3c(cc2[N+](=O)[O-])OCO3)c1	-10.8	-5.6%	12.3%	-40.1*	-19.6%	-1.7%
O=C1/C(=C/c2ccco2)Oc2c1ccc(O)c2CN1CCCCC1	0.3	?	35.0%	-8.2	31.6µM*	nt
CCC(C(=O)O)c1ccc(N2Cc3ccccc3C2=O)cc1 (centres undefined)	-5.4	nt	nt	nt	nt	nt
CCN(CC(=O)Nc1c(C(=O)OC)[nH]c2ccc(C)cc12)c1ccc2c(c1)OCO2	3.1	-13.6%	6.7%	-38.0*	-22.1%	2.6%
C#CCOCCOCCOCCNc1nc(N2CCN(C(=O)CCCCCCCCCCNC(=O)[C@H](CO)n3cc(CCCCCN)nn3)CC2)nc(N2CCN(C(=O)CCCCCCCCCCNC(=O)[C@H](CCCN=C(N)N)n3cc(C[C@@H](C)CC)nn3)CC2)n1	nt	?	-30.9%	nt	nt	nt
O=C(/C=C/c1ccc(O)c(O)c1)O[C@@H]1C[C@@](OC(=O)/C=C/c2ccc(O)c(O)c2)(C(=O)O)C[C@@H](O)[C@@H]1O	-15.5	nt	nt	nt	nt	nt
CN(C)c1ccc(N/C=C/C(=O)c2ccco2)cc1	?	1.2%	8.1%	-35.4*	?	7.8%
CCOC(=O)N1CCN(c2cc(NCCC(=O)O)c3c4c(onc24)-c2ccccc2C3=O)CC1	-57.1*	?	?	-53.6*	14.1µM*	2.0%
N#CC1=C2SCN(Cc3ccco3)CN2C(=O)CC1c1c(F)cccc1Cl (centres undefined)	-6.1	1.0%	-11.3%	-24.8	12.6µM*	2.2%
Cc1[nH]c2ccccc2c1/C=N/Nc1ccc([N+](=O)[O-])cc1	-1.9	-10.5%	-14.1%	-0.8	-16.1%	0.3%
COc1ccc2[nH]c(C)c(CCN(Cc3cccs3)C(=S)Nc3cccc(F)c3)c2c1	-4.5	7.1%	9.4%	-43.1*	-24.6%	0.1%
Cc1ccc(C)c2[nH]c(=O)c(C(c3nnnn3Cc3ccco3)N3CCc4ccccc4C3)cc12 (centres undefined)	-0.5	-20.2%	32.5%	-34.0*	-11.3%	-2.1%
O=C(O)c1cccc(NC2=C(n3nnc4ccccc43)C(=O)c3ccccc3C2=O)c1	-30.0	1.3%	-1.0%	-32.0*	28.2µM*	nt
CCN(CC)CCNC(=O)c1ccc(N2CCCCC2)c(NS(=O)(=O)c2ccc(C)cc2)c1	-12.0	-0.2%	6.5%	-3.2	-3.9%	0.1%
CCCCN(C)C(=O)c1cc2cc3ccc(OC)cc3nc2s1	-55.3*	-0.4%	4.6%	-0.1	-19.7%	5.4%
O=C(N/N=C1/C[C@@H](O)[C@@H](O)[C@@H]2[C@@H]3C(=O)N(c4cccc(Oc5ccccc5)c4)C(=O)[C@H]3CC[C@@H]12)OCc1ccccc1	nt	nt	nt	0.8	nt	nt
CCCNC(=O)OC[C@@H]1O[C@H](CCO/N=C(\C)CCC(=O)OC[C@@H]2O[C@H](C#Cc3ccccc3)C=C[C@@H]2Oc2ccc(C)cc2)C=C[C@@H]1Oc1ccc(OC)cc1	nt	nt	nt	2.3	nt	nt
CN1[C@@H]2CC[C@H]1CC(NC(=O)n1c(=O)[nH]c3ccccc31)C2 (some centres undefined)	1.1	nt	nt	nt	nt	nt
COc1cc(C=C2C(=O)C=CC2=O)ccc1O	-56.3*	nt	nt	nt	nt	nt
O=C(O)c1cccc(NS(=O)(=O)c2ccc3nnn(O)c3c2)c1	7.6	4.0%	-1.6%	20.2	-11.4%	2.6%
SMILES	PI4K2A inh	USP2a inh	Eya2 inh	FBPA coupling cs	USP1-UAF1 inh	GALK inh
CCN(CC)c1ccc(C=C2C(=O)OC(c3ccccc3)OC2=O)cc1 (centres undefined)	1.4	-2.4%	1.5%	1.2	-9.4%	4.0%
O=C(CC1CCS(=O)(=O)C1)Nc1ccc[nH]c1=O (centres undefined)	-24.6	0.4%	-3.3%	-52.2*	-14.7%	0.7%
Cc1cc(C)n(C2CC(=O)N(c3ccccc3)C2=O)n1 (centres undefined)	-7.2	1.9%	6.0%	-0.5	-14.8%	0.7%
CO/N=C(\C(=O)N[C@@H]1C(=O)N2C(C(=O)O)=C(CSc3nc(=O)c(O)nn3C)CS[C@H]12)c1csc(N)n1	-7.7	nt	nt	nt	nt	nt
O=C1Nc2ccccc2CCc2ccccc21	-1.7	-2.6%	-2.0%	nt	-13.0%	nt
CCN(CC)c1ccc(/C=C/C(=O)C2C(=O)C=C(C)OC2=O)cc1 (centres undefined)	3.0	13.0%	?	4.7	4.47µM*	0.9%
Oc1cccc(/C=N/Nc2cc(N3CCCC3)nc(N3CCCC3)n2)c1	-3.5	2.2%	-10.9%	-32.5*	?	-0.4%
CC(=O)N(C)C	nt	nt	nt	1.1	nt	nt
COCCCn1cc(CN2CC=CS2(=O)=O)nn1	-6.0	nt	nt	nt	nt	nt
CC1(OC(=O)C2CCCC2)C(=O)C=C2C=C(c3ccsc3)N(CCCCO)C=C2C1=O (centres undefined)	-8.2	-1.9%	-6.9%	-37.2*	?	3.9%
COc1cc(NC(=S)N2CCN(CCO)CC2)c(OC)cc1Cl	2.0	0.9%	10.4%	-1.7	-9.8%	7.7%
CC(C)(C)c1ccc(-c2nnc(SCC(=O)Nc3ccc(S(=O)(=O)Nc4nccs4)cc3)n2Cc2ccco2)cc1	-56.3*	nt	nt	nt	nt	nt
Cc1cc(N2CCN(c3ccc(F)cc3)CC2)n2nc(-c3ccc(Cl)cc3)nc2n1	-3.1	nt	nt	nt	-12.6%	nt
O=C1Nc2ccc(S(=O)(=O)NCCC3=CCCCC3)c3cccc1c23	-1.1	-1.5%	-0.6%	-33.8*	-19.9%	-1.1%
Oc1sc(C=Nc2ccccc2)c2ccccc12	0.3	?	?	-7.3	28.2µM*	-2.8%
Nc1cc2nn(-c3ccccc3)nc2cc1Cl	-8.2	0.2%	-22.9%	-43.8*	?	-0.1%

Assay outcomes: PubChem BioAssay, National Center for Advancing Translational Sciences (NCATS)
